Our source for the PBM binding z-score values is the supplement of paper PMC6555819.

Test in all cases: PBM binding z-score (relative to random genomic background probes); higher = stronger binding; sequences stand for … in GC…GCGATTGACAGCGTAGAATGAAGG
The subject of experiment [1] is RARb homodimer (NR concentration 270 nM). Put shortly: (§1)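 Binding z-scores take random background probes as their reference. They come from custom Agilent 4×180K protein-binding microarrays incubated 1 h with ligand-free nuclear receptor dimers, with antibodies against each partner (one per run) detecting binding. Scanned fluorescence was regression-normalized.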
Experiment [2] concerns RARg:RXRa (NR concentration 270 nM, RXRa partner concentration 90 nM). Put shortly: as §1
Experiment [3] concerns RARg homodimer (NR concentration 270 nM). Put shortly: as §1
Experiment [4] concerns RXRa DBDmut IVT, anti-RXR (DBD mutation: RXRa K156A/R161A, NR concentration 90 nM). In outline: as §1
Experiment [5] concerns RXRa homodimer (NR concentration 180 nM). Put shortly: as §1
For experiment [6], the system named is THRa:RXRa (NR concentration 90 nM, RXRa partner concentration 90 nM). Put shortly:
as §1

Experiment [7] deals with THRa homodimer (NR concentration 90 nM). Put shortly:
as §1

Experiment [8] has as its system VDR:RXRa (NR concentration 270 nM, RXRa partner concentration 90 nM). In outline:
as §1

Experiment [9] has as its system VDR homodimer (NR concentration 270 nM). Put shortly: as §1

CGAACGAGGGCATGAGTTGAAAGCAAATGCCGAT: the PBM binding z-score in experiment [1] came out at 0.836; in experiment [2] it was 1.52; in experiment [3], 1.57; in experiment [4], 2.22; in experiment [5], 1.19; in experiment [6], 1.37. For the same sequence, the PBM binding z-score in experiment [7] was -0.313; in experiment [8] it was 1.25; in [9] it was 1.57.
For TCTTGTAGATCACTAGAGGTTAAGAAAGTGCGCT, the PBM binding z-score worked out at 1.33 in experiment [1]; 0.919 in experiment [2]; 0.66 in experiment [3]; 0.477 in experiment [4]; 1.6 in experiment [5]; 2.43 in experiment [6]. Besides, the PBM binding z-score was -0.317 in experiment [7], 2.06 in experiment [8] and 0.162 in experiment [9].
Regarding CAAACTAGGTCGCAGAGGTCAAAGTCCGTGCGTA, the PBM binding z-score in experiment [1] is 4.96; in experiment [2], 6.18; in experiment [3], 5.62; in experiment [4], 2.9; in experiment [5], 6.96; in experiment [6] it was 4.19. Further, the PBM binding z-score in experiment [7] is 1.67; in [8], 7.14; in [9] it was 5.86.
Consider TCGAGTAGGTTAGTCGGAGCATTCAGCCAACATA, for which the PBM binding z-score is -0.533 in experiment [1]; -0.461 in experiment [2]; -0.343 in experiment [3]; -0.252 in [4]; -0.401 in [5]; -0.658 in [6]. Also, the PBM binding z-score in experiment [7] was -0.781; in experiment [8] it was -0.307; in experiment [9], -0.514.
As to TCTAGTTGGTCAACGGTCACACACTCGAAATGCG, the PBM binding z-score was found to be 2.49 in [1]; 1.51 in experiment [2]; 2.16 in experiment [3]; 1.24 in [4]; 1.23 in experiment [5]; 0.548 in [6]. The PBM binding z-score in experiment [7] is 0.185; in [8], 0.848; in [9], 0.188.
Consider GATACAGGGTCAGCTAGAGGCCAGAGCATGGAAA, for which the PBM binding z-score is 3.06 in experiment [1]; 6.77 in experiment [2]; 4.51 in [3]; 1.31 in experiment [4]; 4.26 in experiment [5]; 3.01 in experiment [6]. Moreover, the PBM binding z-score in experiment [7] amounted to 0.132; in experiment [8], 3.04; in [9] it was 0.805.
Consider TCATATAGGTAAAGATGAAAGTCGAACGATATGA, for which the PBM binding z-score in [1] is -0.846; in experiment [2] it was 0.547; in [3] it was 0.586; in experiment [4] it was 0.337; in experiment [5], 0.56; in experiment [6] it was -0.225. The PBM binding z-score is -1.11 in [7], 0.437 in [8] and -0.391 in experiment [9].
In the case of CGTCCAAGGTCAGAGAGGTCAATGAATGCCGAGT, the PBM binding z-score in [1] was 5.42; in [2] it was 7; in experiment [3] it was 7.52; in experiment [4], 3.55; in experiment [5], 6.58; in experiment [6], 4.53. Further, the PBM binding z-score in experiment [7] came to 2.88; in experiment [8], 7.79; in experiment [9], 6.88.
For CGTCCAAGGTCATCGGAGGTCAGTGAAGACAGAT, the PBM binding z-score in [1] is 5.43; in [2], 7.31; in experiment [3], 7.72; in experiment [4] it was 4.24; in [5], 6.83; in experiment [6], 5.45. In addition, the PBM binding z-score in [7] was determined as 3.48; in experiment [8] it was 7.04; in experiment [9] it was 5.07.
In the case of CGTCCAAGGTCAGCAGGTCAGTGGAAGCGACGTG, the PBM binding z-score in [1] turned out to be 5.03; in [2], 6.2; in [3] it was 6.72; in experiment [4], 2.48; in experiment [5], 4.81; in [6] it was 3.96. For the same sequence, the figures for the PBM binding z-score in experiment [7], in experiment [8] and in [9] were 2.37, 3.82 and 1.6, respectively.
Take ACTATTAGTTGAGACGAGGGCAGCCGATAGGTTG: the PBM binding z-score in experiment [1] came to 0.756; in [2] it was 0.374; in experiment [3], 0.715; in experiment [4], 0.298; in [5], 0.449; in experiment [6], 2.02. Besides, the figures for the PBM binding z-score in experiment [7], in experiment [8] and in experiment [9] were 0.0606, 0.339 and 0.189, respectively.
With TCGAGTAGGTTACCCATGGGGCATTCAGCTTTCT, the PBM binding z-score in [1] stood at 0.802; in [2], 1.61; in experiment [3], 0.414; in experiment [4] it was 0.106; in experiment [5], 0.689; in experiment [6] it was 0.2. In addition, the PBM binding z-score in experiment [7] is -0.507; in experiment [8], -0.0423; in experiment [9] it was -0.557.
In the case of GATACAGGGTCAGCAAGAGGCCAGAGTATGGAAA, the PBM binding z-score in experiment [1] was 3.45; in experiment [2] it was 6.61; in experiment [3] it was 4.76; in experiment [4] it was 1.16; in [5] it was 4.52; in experiment [6] it was 3.21. In addition, the PBM binding z-score in [7] was 0.361; in experiment [8], 3.43; in [9] it was 0.548.
TCTCGGAGGACACGAGAGGTCAGAGCTCGACATC: the PBM binding z-score in experiment [1] came out at 4.3; in [2], 3.89; in experiment [3], 4.28; in [4], 0.77; in [5], 3.07; in experiment [6], 3.98. Besides, the figures for the PBM binding z-score in [7], in experiment [8] and in experiment [9] were 1.64, 3.41 and 1.81, respectively.
Turning to TCTGGTAGATCAGCAGGTTAAGAAAGCTGGCCAA, the PBM binding z-score in experiment [1] was -0.132; in [2], -0.135; in experiment [3], -0.628; in [4], 0.128; in experiment [5], 0.256; in experiment [6] it was 0.0552. Besides, the PBM binding z-score is -0.418 in experiment [7], 0.0223 in experiment [8] and -0.56 in experiment [9].
Take CGTATTAGTTGACCATAAGGGCAACCGAAGCTCG: the PBM binding z-score came to 2.04 in [1]; 1.2 in experiment [2]; 0.883 in experiment [3]; 0.244 in experiment [4]; 0.743 in experiment [5]; 1.83 in experiment [6]. For the same sequence, the PBM binding z-score worked out at 1.15 in experiment [7], 0.396 in experiment [8] and 0.668 in experiment [9].
